Bioassay records as filed in PubChem.
An excerpt weighted towards active compounds, which were near 12% of everything screened.
Sfp inh = Sfp phosphopantetheinyl transferase inhibition; Q9F4F7; Biochemical Sfp PPTase activity, qHTS; Potency, µM, for the others: largest response in the series, negative = inhibition, actives largely listed as inhibitors; actives 3.5% (n = 310,000);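 also: the enzyme is Sfp with the accession as filed and its product quenches rhodamine fluorescence; 0% = enzyme reaction without inhibitor and -100% = no enzyme wells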
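After 15 min at room temperature with compound, 15 nM Sfp received 5 uM rhodamine-CoA plus 12.5 uM BHQ-2-ybbR (50 mM Hepes pH 7.6, 10 mM MgCl2). Rate came from the fluorescence difference over 30 min, ex 525/em 598 nm.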
G9a inh = G9a (human) methyltransferase inhibition. G9a H3K9 monomethylation, AlphaScreen, 2 h. actives 8.8% (n = 350,000). AID 504332. Q96KQ7. Potency, µM (doses to about 102 µM), for the others: at the highest dose activity, negative = inhibition, usual class: inhibitors; also: % is scaled to controls: 0 for no effect and ±100 for the full control effect; nearly all actives have a fitted effect of over 75% in size
Target sequence (Q96KQ7 913-1193 limits assumed): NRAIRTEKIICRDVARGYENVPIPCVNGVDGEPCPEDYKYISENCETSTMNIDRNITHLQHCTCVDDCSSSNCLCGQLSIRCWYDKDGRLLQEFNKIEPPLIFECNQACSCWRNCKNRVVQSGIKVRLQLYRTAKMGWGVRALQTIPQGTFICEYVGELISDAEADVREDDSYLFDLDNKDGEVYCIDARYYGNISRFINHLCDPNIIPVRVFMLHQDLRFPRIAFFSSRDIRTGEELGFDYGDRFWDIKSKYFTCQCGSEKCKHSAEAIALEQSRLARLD
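Step 1: enzyme (final 20 nM) with compound, 15 min RT. Step 2: substrate peptide 500 nM and SAM 20 uM, 2 h RT. Step 3: anti-H3K9me1 antibody and AlphaScreen beads, 10 min, then plate read.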
HP1b binding inh = blocks HP1-beta chromodomain binding to methylated histone tails | actives 0.56% (n = 390,000) | Potency, µM (doses to about 114 µM), for the others: at the top dose activity change, negative = inhibition, usual class: inhibitors | P83916 | AID 540317 | AlphaScreen HP1-beta / biotin-H3K9me3 peptide binding; also: nearly all actives have a fitted effect of over 70% in size
Target sequence (P83916 whole entry, looked up): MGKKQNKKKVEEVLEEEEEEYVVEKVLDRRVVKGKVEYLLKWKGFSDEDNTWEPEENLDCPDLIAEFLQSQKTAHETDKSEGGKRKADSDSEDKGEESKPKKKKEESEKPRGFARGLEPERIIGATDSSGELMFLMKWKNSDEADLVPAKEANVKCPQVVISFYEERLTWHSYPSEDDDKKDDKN
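AlphaScreen: HP1-beta (50 nM) preformed 30 min with biotin-H3(1-18)K9me3 peptide (50 nM) in PBS pH 7.4, 0.01% Tween-20. Compound added for 30 min at RT, then streptavidin donor/nickel chelate acceptor beads (10 ug/mL) for 30 min.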
JMJD2A Tudor = blocks the human JMJD2A Tudor domain. O75164. AlphaScreen JMJD2A-Tudor / H3K4me3 peptide binding. Potency, µM (titrated, usually from 114 µM), for the others: at the highest dose activity change, negative = inhibition, most hits filed as inhibitors. actives 4.4% (n = 390,000); also: % is scaled to controls: 0 for no effect and ±100 for the full control effect; nearly all actives have a fitted effect of over 50% in size
BAZ2B inh = BAZ2B (human) inhibition; Q9UIF8; AlphaScreen BAZ2B-H3K14Ac peptide displacement; Potency, µM (top dose mostly 114 µM), without a hit: top-dose activity change, negative = inhibition, actives largely listed as inhibitors; actives 4.4% (n = 360,000); AID 504333; also: % is scaled to controls: 0 for no effect and ±100 for the full control effect; nearly all actives have a fitted effect of over 60% in size
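Multi-concentration screen (max 110 uM) measuring displacement of acetylated histone H3 peptide from BAZ2B by AlphaScreen, using 50 nM protein, 50 nM peptide and 10 ug/mL streptavidin donor plus Ni-chelate acceptor beads.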
An asterisk follows results filed as active; u = inconclusive; x = not tested or not shown; ! = not active in a repeat; [ ] = dose if it differs, or a comment. Calls follow the shape of the dose curve; as a rule, active = well fitted curve in the direction sought with a large enough effect; inconclusive = small, poorly fitted or top-dose-only effect, or another doubt; inactive = no such curve, though single readings can be large; an effect the other way counts as inactive or inconclusive. Potency is read from the fitted curve at half-maximal effect.

SMILES	Sfp inh	G9a inh	HP1b binding inh	JMJD2A Tudor	BAZ2B inh
Cc1nc(CN2CCN(S(=O)(=O)c3c(Cl)cc(Br)cc3Cl)CC2)cs1	x	22µM*	0%	35µM*	79µM*
O=C(NCc1ccncc1)C(=O)C1C(=O)Nc2ccccc21 (configuration not stated)	7%	-48%	-4%	u	u
O=C(Nc1ccccc1)c1ccccc1NC(=O)C1CCCCC1	u	u	22%	-14%	-1%
CCCCc1nc2ccccc2c(NC(=O)CN(CC)CC)c1CCC	u	32µM*	u	28µM*	56µM*
O=C(COc1ccccc1Cl)NCCCN1CCOCC1	24%	3%[12.7 µM]	62%	-2%[11.4 µM]	7%
Cc1cc(=O)oc2cc(OCC(=O)N3CCOCC3)c(Cl)cc12	x	x	35%	-6%	x
CCCCn1c(N)c(N(CCOC)C(=O)CSCc2c(C)noc2C)c(=O)[nH]c1=O	18%	-3%	34%	-10%	-17%
CCC(=O)Nc1c(C)c(CC)nc2ccccc12	7%	-5%[12.7 µM]	36%	-10%	-5%
O=C(NCCCSc1ccccc1)c1cc(Cl)ccc1O	-21%	35µM*	88%	33%	50µM*
CCOC(=O)CCCNC(=O)N1CCc2nc(-c3ccc(OC)cc3C)c3c(c2C1)CO[C@@H](c1ccccc1)C3	7%	x	x	x	x
CC1S/C(=N/N=C2CCCCC2)NC1=O (configuration not stated)	-16%	31%[59 µM]	44%	u	50µM*
CCc1ccc(-c2cc3c(N4CCN(c5ccccc5)CC4)nccn3n2)cc1	x	u	-6%	u	u
CCC(CC)c1nnc(NC(=O)C2CC(=O)N(CCc3ccc(F)cc3)C2)s1 (configuration not stated)	11µM*	3.2µM*	u	-19%	u
O=C(Nc1ccc(Cl)cc1C(=O)O)c1ccc2c(c1)C(=O)N(Cc1ccco1)C2=O	-23%	11µM*	-9%	56µM*	50µM*
O=C(O)CCCC1(C(=O)O)CCCC1	x	x	31%	-10%	x
CCCCCCCC/C=C\CCCCCCCC(=O)NCCCC(=O)O	22%	x	x	x	x
N#Cc1ccc(N2CCc3ccccc3C2)c([N+](=O)[O-])c1	45µM*	u	5%	u	u
CN(Cc1nccs1)c1ncnc2ccc(-c3ccc4c(c3)OCO4)cc12	x	x	x	79µM*	x
COc1cc2cc(C#N)c(SCC(=O)OC(C)C)nc2cc1OC	x	x	32%	-13%	x
Cc1c(Cl)cccc1NC(=O)NCc1ccccn1	19%	95%	33%	-8%	-2%
CN(C)c1ccc(/C=C/c2nc3ccccc3s2)cc1	-6%	19%[0.501 µM]	40µM*	20µM*	32µM*
CCN(CCCNC(=O)Cn1ncc2c3ccccc3n(C)c2c1=O)c1cccc(C)c1	x	9%[59 µM]	28%	-10%	-4%
CNC(=S)N/N=C/c1ccc(-c2cccc(C(=O)O)c2)o1	u	3%[12.7 µM]	14%	-22%	-17%
CCC(C)/C=C/C1=CC2=C(Cl)C(=O)C3(C)OC(=O)C(C(=O)C(C)C(C)O)C3C2=CO1 (configuration not stated)	32µM*	u	3%	-35%	u
CCc1ccc(C(=O)O)cc1	25%	-3%	21%	-1%	-4%
SMILES	Sfp inh	G9a inh	HP1b binding inh	JMJD2A Tudor	BAZ2B inh
O=C(COC(=O)Cc1ccc(Cl)cc1)NCc1ccco1	x	x	u	56µM*	x
COc1ccc2nc(N(Cc3cccnc3)C(=O)CCc3ccccc3)sc2c1	x	-8%[59 µM]	47%	-29%	-5%
CCC(C)(C)n1nnnc1C(c1ccc(OC)c(OC)c1)N1CCN(c2ccc(OC)cc2)CC1 (configuration not stated)	18%	11µM*	-19%	28µM*	50µM*
C/C(=N/NC(=O)CN1CCN(Cc2ccccc2Cl)CC1)c1cccnc1	6%	x	61%	-5%	-1%
O=C1NC(=S)S/C1=C\c1ccc(SCc2ccccc2)o1	u	u	u	25µM*	50µM*
Cc1ccc(C)c(S(=O)(=O)N2CCN(C(=O)Cn3[nH]c(=O)c4ccccc4c3=O)CC2)c1	x	-20%	27%	-3%	-23%
CCOC(=O)c1ccc(NCCOC)c([N+](=O)[O-])c1	4%	-37%	34%	-10%	-29%
O=C(CN1CCc2ccccc2C1)Nc1cccc(S(=O)(=O)N2CCCC2)c1	u	4µM*	u	u	x
O=C(c1ccco1)[C@@H]1[C@@H]2C(=O)N(c3ccccc3)C(=O)[C@@H]2C2c3ccccc3C=CN21 (some centres not stated)	u	16%[2.33 µM]	-35%	50µM*	79µM*
Cc1ccc(Cn2c(SCCN3CCCCC3)nc3c2c(=O)[nH]c(=O)n3C)cc1	11µM*	25µM*	-29%	-22%	2%
CCOC(=O)C1CCCN(C(=S)Nc2ccc(Nc3ccccc3)cc2)C1 (configuration not stated)	45µM*	25µM*	u	56µM*	35µM*
O=C(Cn1cnc2onc(-c3ccc(F)cc3)c2c1=O)N1CCN(c2ccccc2F)CC1	x	-4%[59 µM]	21%	-16%	2%[57.1 µM]
C=CCn1c(Cc2cccc3ccccc23)n[nH]c1=S	5%	2.2µM*	-7%	50µM*	-24%
Cc1cc(Br)ccc1OCC(=O)NC1CCCC1	16%	26%	54%	3%	8%
S=C(Nc1cccnc1)NC1CC2CCC1C2 (configuration not stated)	-1%	x	49%	-6%	71µM*
Cc1ccc(S(=O)(=O)N(C)C)cc1NC(=S)NCCCn1ccnc1	19%	-3%	29%	-25%	x
O=C(O)c1ccc(NC(=S)NC(=O)c2cccc(COc3ccccc3)c2)cc1	50µM*	28µM*	-1%	-24%	-38%
CC1CC(C)(C)NC(=S)N1CC(=O)NCc1ccccc1Cl (configuration not stated)	7%	u	38%	3%	7%
COc1cc2c(cc1OC)CN(c1nc(-c3cccnc3)nc3ccccc13)CC2	-13%	50µM*	-19%	u	40µM*
COc1ccc(OC)c(/C=C2\NC(=O)NC2=O)c1	15%	-1%	30%	-3%	6%
Nc1c(N)c2ccccc2oc1=O	u	u	17%	-25%	u
Cc1noc(NS(=O)(=O)c2cccc3c(N(C)C)cccc23)c1C	50µM*	x	x	x	x
O=C(NC1CCC(O)CC1)c1cc(-c2ccco2)nc2ccccc12 (configuration not stated)	18µM*	40µM*	-15%	u	22µM*
